Results on 22 compounds are retold here after PubChem BioAssay (Tox21).

A short description of assay [1]: qHTS assay to identify aromatase inhibitors - cell viability counter screen (AID 743084).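 Also: cells stimulated with testosterone during compound exposure; nearly all actives have a fitted effect of over 55% in size.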 Also: potency is read from the fitted curve at half-maximal effect.
For assay [2], the target named is Aryl hydrocarbon receptor (Homo sapiens) (UniProt P35869). Put plainly: qHTS assay to identify small molecule that activate the aryl hydrocarbon receptor (AhR) signaling pathway (AID 743085). Also: nearly all actives have a fitted effect of over 15% in size. Also: potency is read from the fitted curve at half-maximal effect.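 As to activation: HG2L7.5c1 human HepG2 liver cells with stably integrated DRE-driven firefly reporter; series mostly up to about 70 µM.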 The method in brief:
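Stably transfected human liver carcinoma cells (HG2L7.5c1; 20 DRE-firefly luciferase) were incubated 5 h, dosed, and kept 24 h at 37C. Agonism was scored from increased luciferase luminescence.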
Background: qHTS replaces the single test concentration by a dilution series.

Assay [3] can be described thus: qHTS assay to identify small molecule that activate the aryl hydrocarbon receptor (AhR) signaling pathway - cell viability counter screen (AID 743086). Also: nearly all actives have a fitted effect of over 45% in size. Also: potency is read from the fitted curve at half-maximal effect. The method in brief: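 HepG2-AhR-luc (HG2L7.5c1) cells, 4000/well, were preincubated 5 h at 37C, exposed to compound in qHTS format for 24 hr at 37C, then given CellTiter-Fluor for 30 min; viability was read as fluorescence in the reporter wells.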

Assay [4] concerns the target Peroxisome proliferator-activated receptor gamma (Homo sapiens) (UniProt P37231). Put plainly: qHTS assay to identify small molecule agonists of the peroxisome proliferator-activated receptor gamma (PPARg) signaling pathway (AID 743094; active = well fitted activation curve with a large enough effect in the signal ratio in the repeat runs, not every such curve was filed as active; the % refers to the signal ratio). In short, it runs like this: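 Agonist activity was taken from a beta-lactamase reporter (FRET substrate, 1 h at room temperature) in HEK293H cells carrying a PPARg UAS-bla construct. Compounds in DMSO were incubated 17 h at 37C after a 5 h cell pre-incubation.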

A short description of assay [5]: qHTS assay to identify small molecule phospholipidosis (PLD) inducers (AID 1259344; active = well fitted curve in the direction sought with a large enough effect; an effect the other way counts as inactive or inconclusive). The method in brief: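 After 4 h attachment on collagen I, HepG2 cells were dosed with compound alongside LipidTOX Red, kept 24 h at 37 C, fixed, and imaged for lamellar phospholipid pits.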
Assay [6] deals with Nuclear receptor subfamily 1 group I member 2 (Rattus norvegicus) (UniProt Q9R1A7). Put plainly: Rat pregnane X receptor (rPXR) activation by small molecules, qHTS assay (AID 1346983). Also: nearly all actives have a fitted effect of over 20% in size. The conditions noted are these: rPXR luciferase reporter cells, One-Glo luminescence, 24 h; max activation: stronger effect = higher value. The method in brief:
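Cell-based rPXR luciferase reporter assay, 2,000 cells per well, rested 5hr at 37 C before compound addition in DMSO, then 24 hr at 37 C. One-Glo reagent was added and luminescence read after 30 min at room temperature.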

Assay [7] has as its target Nuclear receptor subfamily 1 group I member 2 (Homo sapiens) (UniProt O75469). The experiment in a line: CYP3A4 induction through human pregnane X receptor (PXR) by small molecules, qHTS assay (AID 1346984). Also: nearly all actives have a fitted effect of over 40% in size. Also: potency is read from the fitted curve at half-maximal effect. The method in brief:
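Read-out is luminescence after One-Glo addition, following a 3 hr, 37C incubation with Luciferin-IPA CYP3A4 substrate (3uM final). Before that, compounds were on DPX-2 cells (HepG2 co-transfected with PXR element plus CYP3A4-promoter luciferase) for 24 hr at 37C.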

Inconclusive results are not listed. Values without a mark were called inactive. Activity calls are given as the source filed them. Unless noted, calls follow the shape of the dose curve; as a rule, active = well fitted curve in the direction sought with a large enough effect in the repeat runs; inconclusive = weak or mixed curves; inactive = no such curve, though single readings can be large; an effect the other way counts as inactive or inconclusive.
% is scaled to controls: 0 for no effect and ±100 for the full control effect.

Sequence of Peroxisome proliferator-activated receptor gamma (Homo sapiens) (P37231 whole entry, looked up): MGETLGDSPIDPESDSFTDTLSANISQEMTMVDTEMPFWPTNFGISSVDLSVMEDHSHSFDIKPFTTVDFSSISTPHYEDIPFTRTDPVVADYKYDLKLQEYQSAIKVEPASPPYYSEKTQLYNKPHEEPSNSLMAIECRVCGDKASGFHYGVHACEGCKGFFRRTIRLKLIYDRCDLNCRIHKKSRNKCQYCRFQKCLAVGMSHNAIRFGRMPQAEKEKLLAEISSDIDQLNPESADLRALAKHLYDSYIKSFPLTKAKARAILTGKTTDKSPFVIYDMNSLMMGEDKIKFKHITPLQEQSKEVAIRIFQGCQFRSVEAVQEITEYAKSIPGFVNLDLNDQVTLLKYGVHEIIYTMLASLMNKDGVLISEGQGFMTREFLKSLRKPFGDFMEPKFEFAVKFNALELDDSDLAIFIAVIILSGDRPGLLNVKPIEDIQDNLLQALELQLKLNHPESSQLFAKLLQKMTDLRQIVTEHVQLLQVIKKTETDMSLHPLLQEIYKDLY
Sequence of Nuclear receptor subfamily 1 group I member 2 (Rattus norvegicus) (Q9R1A7 whole entry, looked up): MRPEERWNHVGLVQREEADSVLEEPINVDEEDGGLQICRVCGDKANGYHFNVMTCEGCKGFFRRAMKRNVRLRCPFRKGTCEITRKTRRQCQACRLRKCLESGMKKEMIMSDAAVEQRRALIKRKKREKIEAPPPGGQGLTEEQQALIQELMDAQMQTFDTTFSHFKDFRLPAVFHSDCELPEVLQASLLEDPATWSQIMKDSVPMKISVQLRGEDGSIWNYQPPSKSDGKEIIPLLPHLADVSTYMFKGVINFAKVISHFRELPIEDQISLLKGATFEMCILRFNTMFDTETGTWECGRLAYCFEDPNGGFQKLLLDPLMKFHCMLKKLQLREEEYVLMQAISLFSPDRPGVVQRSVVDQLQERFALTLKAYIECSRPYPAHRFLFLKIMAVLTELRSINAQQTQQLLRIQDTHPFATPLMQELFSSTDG
Sequence of Aryl hydrocarbon receptor (Homo sapiens) (P35869 whole entry, looked up): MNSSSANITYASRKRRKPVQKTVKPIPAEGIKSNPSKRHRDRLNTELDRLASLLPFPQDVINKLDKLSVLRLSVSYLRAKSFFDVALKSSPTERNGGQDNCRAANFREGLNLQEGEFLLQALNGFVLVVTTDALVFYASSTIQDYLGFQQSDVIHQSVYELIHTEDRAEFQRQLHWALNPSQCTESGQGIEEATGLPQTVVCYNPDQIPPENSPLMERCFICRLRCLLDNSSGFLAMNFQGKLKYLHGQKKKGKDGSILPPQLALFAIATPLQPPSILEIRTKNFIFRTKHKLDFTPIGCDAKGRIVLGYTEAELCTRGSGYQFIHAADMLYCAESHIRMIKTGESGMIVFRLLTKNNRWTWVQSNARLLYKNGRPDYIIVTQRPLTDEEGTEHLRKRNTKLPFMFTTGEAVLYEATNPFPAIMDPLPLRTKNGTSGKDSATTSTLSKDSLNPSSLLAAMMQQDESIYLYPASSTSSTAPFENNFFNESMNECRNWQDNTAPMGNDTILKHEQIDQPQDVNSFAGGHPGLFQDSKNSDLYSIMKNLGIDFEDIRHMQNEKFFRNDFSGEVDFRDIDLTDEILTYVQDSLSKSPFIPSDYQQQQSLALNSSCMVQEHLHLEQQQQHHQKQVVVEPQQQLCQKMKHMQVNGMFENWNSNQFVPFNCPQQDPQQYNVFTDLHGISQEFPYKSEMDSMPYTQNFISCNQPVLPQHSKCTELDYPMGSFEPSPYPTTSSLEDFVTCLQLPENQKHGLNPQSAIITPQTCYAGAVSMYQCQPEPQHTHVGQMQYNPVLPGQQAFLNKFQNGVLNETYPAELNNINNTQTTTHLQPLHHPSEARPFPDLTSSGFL

Take `OC[C@@H](O)C(O)[C@H](O)CO`: the Potency result in assay [1], in assay [2], in assay [3], in assay [4], in assay [5] and in assay [7] was “inactive” throughout. In addition, the max activation in assay [6] is -1.82%.

Regarding `CNc1cc(OC)c(C(=O)N[C@H]2CCN(Cc3ccccc3)[C@H]2C)cc1Cl`, the Potency entry in assay [1], in assay [2], in assay [3], in assay [4], in assay [5] and in assay [7] was “inactive” in each case. Further, the max activation in assay [6] is -1.71%.

Regarding `C=CCN1CCCC1CNC(=O)c1cc(S(N)(=O)=O)cc(OC)c1OC` (centres undefined), the Potency result in assay [1], in assay [2], in assay [3], in assay [4] and in assay [5] was “inactive” in each case. Moreover, the max activation in assay [6] was -5.9%. For the same compound, the Potency in assay [7] is 14.1 µM (active).

On to `O=C(Nc1ccc(O)cc1)c1ccccc1O`, for which the Potency result in assay [1], in assay [3], in assay [4] and in assay [5] was “inactive” throughout. The max activation in assay [6] is 3.27%. The Potency in assay [7] was 11.2 µM (active).

In the case of `O=C(CO)[C@@H](O)[C@H](O)[C@@H](O)C(=O)O`, the Potency result in assay [1], in assay [2], in assay [4], in assay [5] and in assay [7] was “inactive” in each case. Moreover, the max activation in assay [6] is -2.1%.

As for `CN(C)c1ccc(C(=C2C=CC(=[N+](C)C)C=C2)c2c(O)c(S(=O)(=O)[O-])cc3cc(S(=O)(=O)O)ccc23)cc1`, the Potency in assay [1] was 29.8 µM (active); in assay [3], 26.6 µM (active). Besides, the Potency entry in assay [2], in assay [4], in assay [5] and in assay [7] was “inactive” throughout. Moreover, the max activation in assay [6] is -15.3%.

Turning to `COc1ccc(C2(C#N)CCC(C(=O)O)CC2)cc1OC1CCCC1` (centres undefined), the Potency result in assay [1], in assay [3], in assay [5] and in assay [7] was “inactive” in each case. Moreover, the max activation in assay [6] is -0.133%.

`CCCCC(C)(O)C/C=C/[C@H]1[C@H](O)CC(=O)[C@@H]1CCCCCCC(=O)OC` (some centres undefined): the Potency entry in assay [1], in assay [2], in assay [3], in assay [4], in assay [5] and in assay [7] was “inactive” each time. Moreover, the max activation in assay [6] is -4.82%.

Take `CCCCCCCCCCCCCCCCOCCOCCOCCOCCOCCOCCOCCOCCOCCOCCOCCOCCOCCOCCOCCOCCOCCOCCOCCOCCO`: the Potency entry in assay [2], in assay [5] and in assay [7] was “inactive” throughout. Further, the max activation in assay [6] is -15.6%.

For the compound `O=C(O)c1cc(O)c2c(c1)[O][Bi][O]2`, the Potency entry in assay [1], in assay [3], in assay [4], in assay [5] and in assay [7] was “inactive” in each case. In addition, the max activation in assay [6] is -0.194%.

As for `O=C1C(=O)c2ncccc2-c2cccnc21`, the Potency entry in assay [1], in assay [4], in assay [5] and in assay [7] was “inactive” throughout. For the same compound, in assay [2], the Potency was 6.68 µM (active). Besides, the max activation in assay [6] was -3.81%.

`Nc1ncnc2c1ncn2[C@@H]1O[C@H](COP(=O)(O)OP(=O)(O)OP(=O)(O)O)[C@@H](O)[C@H]1O`: the Potency result in assay [2], in assay [3], in assay [4], in assay [5] and in assay [7] was “inactive” throughout. Besides, the max activation in assay [6] is 2.22%.

On to `COC(F)(F)C(Cl)Cl`, for which the Potency result in assay [1], in assay [2], in assay [3], in assay [4], in assay [5] and in assay [7] was “inactive” in each case. Also, in assay [6], the max activation was 0.553%.

Turning to `CCN(CC)CCOc1ccc2nc(N(C)C)sc2c1`, the Potency entry in assay [1], in assay [3], in assay [4], in assay [5] and in assay [7] was “inactive” in each case. Besides, the max activation in assay [6] was 2.91%.

Take `CSc1nc2cc(Oc3cccc(Cl)c3Cl)c(Cl)cc2[nH]1`: the Potency result in assay [1], in assay [3], in assay [4], in assay [5] and in assay [7] was “inactive” in each case. The max activation in assay [6] is -0.842%.

Turning to `CC(C)CCC[C@@H](C)[C@H]1CC(=O)C2=C3CC[C@H]4C[C@@H](O)CC[C@]4(C)[C@H]3CC[C@@]21C`, the Potency entry in assay [1], in assay [2], in assay [3], in assay [4], in assay [5] and in assay [7] was “inactive” in each case. The max activation in assay [6] is -2.36%.

Regarding `CN1CCN2c3ncccc3Cc3ccccc3C2C1` (centres undefined), the Potency entry in assay [3] and in assay [5] was “inactive” each time. Further, the max activation in assay [6] was -0.13%. Moreover, the Potency in assay [7] is 15.8 µM (active).

As to `COc1cc2c(cc1OC)[C@@H](c1ccccc1)CN(C)CC2`, the Potency result in assay [1], in assay [3], in assay [4], in assay [5] and in assay [7] was “inactive” in each case. Moreover, in assay [6], the max activation was 1.99%.

Turning to `c1ccc2cc(C3=NCCN3)ccc2c1`, the Potency result in assay [1], in assay [3], in assay [4], in assay [5] and in assay [7] was “inactive” throughout. In addition, the max activation in assay [6] was -0.34%.

Consider `CC(CN1c2ccccc2Sc2cccnc21)N(C)C` (centres undefined), for which the Potency result in assay [1], in assay [2], in assay [3], in assay [4] and in assay [5] was “inactive” in each case. Also, the max activation in assay [6] was -2.44%. Further, in assay [7], the Potency was 3.98 µM (active).

On to `COC(=O)[C@H]1[C@H]2C[C@@H]3c4[nH]c5cc(OC)ccc5c4CCN3C[C@H]2C[C@H](OC)[C@@H]1OC`, for which the Potency entry in assay [1], in assay [3], in assay [5] and in assay [7] was “inactive” throughout. In addition, in assay [6], the max activation was 6.76%.

Turning to `CCC(C)[C@@H](N)C(=O)O` (some centres undefined), the Potency result in assay [1], in assay [2], in assay [4], in assay [5] and in assay [7] was “inactive” each time. The max activation in assay [6] was -2.74%.
